Source: PubChem BioAssay (Tox21)
Records with an inconclusive call do not appear. Unmarked numbers belong to inactive results. The source made the active and inactive calls. Calls come from the whole dose curve; as a rule, active = well fitted inhibition curve with a large enough effect in the repeat runs; inconclusive = weak or mixed curves, or effect the other way; inactive = no such curve, though single readings can be large or run the other way.

Each molecule was assayed against Androgen receptor (Homo sapiens) (UniProt P10275) (assay: qHTS assay to identify small molecule antagonists of the androgen receptor (AR) signaling pathway using the MDA cell line (AID 743042; note: nearly all actives have a fitted effect of over 55% in size)). Conditions: MDA-kb2 AR-luc, MMTV luciferase, R1881 antagonist, 16 h; series mostly up to 70.3 µM; activity change, negative = inhibition: at the top concentration.
Text: U.S. Tox21 Program National Center for Advancing Translational Sciences [NCATS] NIH Chemical Genomics Center [NCGC] U.S. Environmental Protection Agency [EPA] National Institutes of Environmental Health Sciences [NIEHS] National Toxicology Program [NTP] U.S. Food and Drug Administration [FDA] Tox21 Assay Overview: Androgen receptor (AR), a nuclear hormone receptor, plays a critical role in AR-dependent prostate cancer and other androgen related diseases. Endocrine disrupting chemicals (EDCs) and their interactions with steroid hormone receptors like AR may cause disruption of normal endocrine function as well as interfere with metabolic homeostasis, reproduction, developmental and behavioral functions. To identify the compounds that inhibit AR signaling, MDA-kb2 AR-luc cell line (from ATCC, deposited by Wilson et al.) was used to screen the Tox21 10K compound library. MDA-kb2 AR-luc cell line is human breast carcinoma cell line that was stably transfected with a luciferase reporter gene under control of the MMTV promoter containing response elements for both androgen receptor (AR) and glucocorticoid receptor (GR).
Tox21 Assay Protocol Summary: MDA-kb2 cells were dispensed at 3,000 cells/4 uL/well of culture medium into white wall/solid-bottom 1536-well plates using a Multidrop Combi (ThermoFisher Scientific, Waltham, MA) dispenser. After the assay plates were incubated at a 37C and 0% CO2 for 5 hr, 23 nL of compounds dissolved in DMSO, positive controls or DMSO only was transferred to the assay plate by a Pintool station (Kalypsys, San Diego, CA), followed by addition of 1 uL of agonist (R1881) in culture medium using a Bioraptr Flying Reagent Dispenser (FRD) workstation (Beckman Coulter, Indianapolis, IN, USA). The plates were incubated at a 37C and 0% CO2 for 16 h. After 15.5 h incubation, 1uL of CellTiter-Fluor reagent (Promega, Madison, WI) was added using a Bioraptr FRD to each plate for measuring cytotoxicity. The fluorescence intensity was quantified on a ViewLux plate reader (PerkinElmer, Shelton, CT) following 30 min incubation at 37C and 0% CO2. For measuring luciferase reporter gene activity, 4 uL of ONE-Glo reagent (Promega) was added to each plate using a Bioraptr FRD and luminescence was quantified on a ViewLux (PerkinElmer) plate reader after 30 min incubation at room temperature.
% is set by controls: 0 for no effect and ±100 for the full control effect; potency is the fitted concentration of half-maximal effect.

Chain of Androgen receptor (Homo sapiens) (P10275 whole entry, looked up): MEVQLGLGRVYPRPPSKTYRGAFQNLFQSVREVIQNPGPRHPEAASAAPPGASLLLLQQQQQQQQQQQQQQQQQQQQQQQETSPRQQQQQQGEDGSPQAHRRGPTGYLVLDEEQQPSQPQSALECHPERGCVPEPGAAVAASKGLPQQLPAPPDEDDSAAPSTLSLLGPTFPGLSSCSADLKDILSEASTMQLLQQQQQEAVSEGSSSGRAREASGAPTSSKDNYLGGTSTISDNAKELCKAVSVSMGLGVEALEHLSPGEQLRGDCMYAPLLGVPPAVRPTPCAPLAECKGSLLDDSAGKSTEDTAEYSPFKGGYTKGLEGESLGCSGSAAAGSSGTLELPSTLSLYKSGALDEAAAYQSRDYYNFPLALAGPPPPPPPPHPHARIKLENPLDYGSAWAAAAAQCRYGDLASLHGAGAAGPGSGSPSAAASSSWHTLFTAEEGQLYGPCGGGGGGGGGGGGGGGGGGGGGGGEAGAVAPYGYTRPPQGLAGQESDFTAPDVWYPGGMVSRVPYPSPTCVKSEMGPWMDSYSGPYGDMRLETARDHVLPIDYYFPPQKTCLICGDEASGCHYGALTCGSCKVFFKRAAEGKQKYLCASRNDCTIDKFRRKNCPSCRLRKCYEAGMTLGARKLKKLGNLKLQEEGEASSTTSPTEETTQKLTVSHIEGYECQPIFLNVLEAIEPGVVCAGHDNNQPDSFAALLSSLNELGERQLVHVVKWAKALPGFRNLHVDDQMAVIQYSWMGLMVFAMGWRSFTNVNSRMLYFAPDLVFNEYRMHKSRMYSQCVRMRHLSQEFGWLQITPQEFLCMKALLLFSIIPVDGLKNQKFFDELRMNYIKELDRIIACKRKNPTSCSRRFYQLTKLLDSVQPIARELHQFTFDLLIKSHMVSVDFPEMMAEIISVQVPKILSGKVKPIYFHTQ

Compound	activity change, negative = inhibition	Potency
OCCCO	15.9% [at 95 µM]	–
O=C(O)c1cccc(C(=O)O)c1C(=O)O	1.57% [at 95 µM]	–
O=C(Nc1ccccc1)c1cc([N+](=O)[O-])ccc1Cl	-27.4%	–
CCOc1cc(OCC)c(C(C)=O)cc1OCC	-16.8%	–
CC[C@H](NC(C)C)[C@H](O)c1ccc(O)c2[nH]c(=O)ccc12	-8.89%	–
CCCc1nc(C)c2c(=O)[nH]c(-c3cc(S(=O)(=O)N4CCN(CC)CC4)ccc3OCC)nn12	24%	–
NC(=O)c1ccccc1C(N)=O	-6.75% [at 95 µM]	–
CCCCCCCCCCCCCCCCC(=O)O	25%	–
Nc1ccc(F)cc1F	11.6% [at 95 µM]	–
O=S(=O)(O)c1cc(Cl)c(Cl)cc1Cl	-0.39%	–
CC(=O)Oc1cccc2c1C(=O)c1c(OC(C)=O)cc(C(=O)O)cc1C2=O	-29.3%	–
O=C(OC1C[C@H]2CC[C@@H](C1)[N+]21CCCC1)C(O)(c1ccccc1)c1ccccc1 (some centres undefined)	-0.256%	–
CCOc1ccc(NC(C)=O)cc1N	0.636% [at 95 µM]	–
O=C(O)c1ccc(O)c(O)c1	2.59%	–
CCCC(=O)OCCC(C)C	3.33%	–
O=C(O)c1ccncc1	3.07% [at 95 µM]	–
N#C[C@@H]1CC(F)(F)CN1C(=O)CNC1CC2CCC(C1)N2c1ncccn1 (some centres undefined)	2.87%	–
CCCOC(C)=O	0.16%	–
CCOc1ccc2c(c1)C(C)CC(C)(C)N2 (centres undefined)	-16.8%	–
CCCc1ccc(OC)cc1	0.293% [at 95 µM]	–

Compound	activity change, negative = inhibition	Potency
CCCCCCCCOCCCN	-16.4%	–
COC(=O)/C=C/C(C)=C\C=C\C(C)=C\C=C\C=C(C)\C=C\C=C(C)\C=C\C(=O)O	17.9%	–
Cc1ccc2c(Cl)cc(Cl)c(O)c2n1	–	2660 nM (active)
Cc1nc(C)c(C)nc1C	-0.116%	–
CCCN(C1CCN(C(=O)C2CCNCC2)CC1)[C@@H]1CCc2ccc(OC)cc2C1	0.077%	–
O=c1[nH][nH]c2ccccc12	14.3% [at 95 µM]	–
O=C(O)c1cc(C(=O)O)c(C(=O)O)cc1C(=O)O	1.44%	–
FC(F)(Cl)C(F)(Cl)Cl	-18.5%	–
Cc1c(N=C=O)cccc1N=C=O	13.3% [at 95 µM]	–
CCC1=C(C)CN(C(=O)NCCc2ccc(S(=O)(=O)NC(=O)NC3CCC(C)CC3)cc2)C1=O (centres undefined)	17.9%	–
O=C(c1ccc(Cl)cc1)c1ccc(Cl)cc1	6.51%	–
CCOCCn1c(N2CCCN(C)CC2)nc2ccccc21	13.1%	–
CCCC1CCOC(C)S1 (centres undefined)	-6.47%	–
Cc1cc(SC2=C(O)C[C@@](CCc3ccc(N)cc3)(C(C)C)OC2=O)c(C(C)(C)C)cc1CO	-32.7%	–
CC1(C)[C@@H]2CC[C@]3(C2)[C@@H]1C(=O)CCC3(C)C	-5.69%	–
CC(C(=O)O)c1ccc2c(c1)Cc1cccnc1O2 (centres undefined)	11%	–
CCC[Si](OC)(OC)OC	2.03%	–
COC(=O)Cc1cccc2ccccc12	-24.6%	–
NC(=O)c1ccccc1	7.63% [at 95 µM]	–
